Laboratory results from PubChem BioAssay (NCATS).
Results filed as inconclusive are left out. Calls of active or inactive are those of the source. Calls follow the shape of the dose curve; as a rule, active = well fitted curve in the direction sought with a large enough effect; inconclusive = small, poorly fitted or top-dose-only effect, or another doubt; inactive = no such curve, though single readings can be large or run the other way.

Target: Thioredoxin reductase 1, cytoplasmic (Rattus norvegicus) (UniProt O89049)
Assay: qHTS Assay for Substrates of Mammalian Selenoprotein Thioredoxin Reductase 1 (TrxR1) (AID 488772);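 also: a drop in NADPH fluorescence below the no-compound background marks a TrxR1 substrate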
Details: purified TrxR1, NADPH consumption substrate assay; series mostly up to 57.1 µM
From the text: The selenoprotein thioredoxin reductase (TrxR; EC 1.8.1.9) is a FAD containing homodimeric pyridine nucleotide-disulfide oxidoreductase with many cellular roles. Together with NADPH and its prime substrate thioredoxin (Trx), the enzyme forms the core of the Trx system. The mammalian Trx system exerts a wide spectrum of functions including redox regulation, antioxidant defense, regulation of transcription factors as well as support of cell growth and replication. Many of these functions involve the reduction of Trx, which may subsequently reduce a number of different substrates including ribonucleotide reductase, peroxiredoxins or NFkB. Mammalian TrxR itself also has a broad substrate specificity, reducing both protein and non-protein substrates, including low molecular weight compounds such as dehydroascorbate, lipoic acid, ubiquinone, and juglone. In addition, several drugs in clinical use for anticancer treatment are indeed known to target TrxR1.
This BioAssay is a validation of an NADPH fluorescence-based, dual-purpose qHTS rTrxR1 assay designed to find potential inhibitors and substrates of rTrxR1. For this particular BioAssay, actives are potential substrates. See related BioAssay for inhibitors data deposition.
Assay protocol: 2 uL of reagents (buffer in column 4 as negative control and 90 nM rTrxR1 in columns 1-3 and 5-48) were dispensed into Greiner black solid-bottom 1,536-well assay plates, followed by 1 uL of NADPH (400 uM final concentration) to each well. The plates were centrifuged at 1000 rpm for 15 seconds and subsequently incubated for 5 min at room temperature (~22 deg C) to allow for rTrxR1 reduction. Compounds (23 nL) were then transferred via Kalypsys pin tool equipped with 1536-pin array (10 nL slotted pins, V&P Scientific, San Diego, CA). In addition, a duplicate 2-fold serial dilution of the control compounds auranofin, a known gold-based TrxR1 inhibitor, and juglone (5-hydroxy-1,4-naphthoquinone), a natural TrxR1 substrate, were pin-transferred to columns 2 and 3, respectively. After incubation for 15 min at room temperature (~22 deg C), 1 uL of selenite (400 uM final concentration) were dispensed to each well. The plate was immediately transferred to a ViewLux high-throughput CCD imager (PerkinElmer), wherein kinetic measurements of NADPH fluorescence (Ex 340 nm, Em 450 nm) were acquired (8 minute kinetic read, see Table 1). Read 1 was utilized to assess the capacity of a compound to serve as an rTrxR1 substrate, i.e. a decrease in NADPH fluorescence compared to the no-compound background is an indication of a substrate behavior for that particular compound. For inhibitory activity of a compound, delta values, computed as the difference in fluorescence intensity between the first and last reads of an 8-minute time kinetic window, were used. All reagents were diluted in an assay buffer consisting of 50 mM Tris-HCl, pH 7.5, 2 mM EDTA, and 0.01% Tween-20.
Throughout the screen, reagent bottle and all liquid lines were made light-tight to minimize reagent degradation. All screening operations were performed on a fully integrated robotic system (Kalypsys, San Diego, CA) containing one RX-130 and two RX-90 anthropomorphic robotic arms (Staubli, Duncan, SC). Library plates were screened starting from the lowest and proceeding to the highest concentration, and a 'double-pinning' step of the highest concentration was required to access higher concentrations of compounds. Vehicle-only plates, with DMSO being pin-transferred to the columns 5-48, were inserted uniformly at the beginning and the end of each library in order to monitor and record any shifts in the background, which can be affected by reagent dispensers or loss in enzyme activity over time. Screening data were corrected, normalized, and concentration-effect relationships were derived by using publicly-available curve fitting algorithms developed in-house (http://ncgc.nih.gov/pub/openhts).

Thioredoxin reductase 1, cytoplasmic (Rattus norvegicus), sequence (O89049 whole entry, looked up): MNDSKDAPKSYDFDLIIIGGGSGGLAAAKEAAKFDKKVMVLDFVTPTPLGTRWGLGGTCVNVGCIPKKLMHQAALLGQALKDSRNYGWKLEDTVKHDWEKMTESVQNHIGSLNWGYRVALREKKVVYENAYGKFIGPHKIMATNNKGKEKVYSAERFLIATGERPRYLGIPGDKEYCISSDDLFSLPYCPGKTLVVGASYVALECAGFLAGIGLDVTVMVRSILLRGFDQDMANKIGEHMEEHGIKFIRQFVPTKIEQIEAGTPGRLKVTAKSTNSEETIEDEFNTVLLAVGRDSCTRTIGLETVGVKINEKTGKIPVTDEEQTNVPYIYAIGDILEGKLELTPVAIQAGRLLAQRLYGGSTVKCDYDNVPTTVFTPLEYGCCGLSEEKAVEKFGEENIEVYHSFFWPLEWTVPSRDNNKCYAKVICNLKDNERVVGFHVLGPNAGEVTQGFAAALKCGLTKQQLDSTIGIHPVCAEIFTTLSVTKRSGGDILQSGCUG

| SMILES | outcome |
| --- | --- |
| CC(N)(Cc1ccc(O)c(O)c1)C(=O)O (stereo not given) | inactive |
| COc1cc(CC(=O)O)ccc1O | inactive |
| CCCn1c(=O)c2[nH]c(-c3ccc(S(=O)(=O)O)cc3)nc2n(CCC)c1=O | inactive |
| O=C(O)/C=C/c1cnc[nH]1 | inactive |
| Nc1ncnc2c1ncn2C1CCCO1 (stereo not given) | inactive |
| O=c1onc2cnc3ccccc3n12 | inactive |
| O=c1ccn([C@@H]2O[C@H](COP(=O)(O)OP(=O)(O)O)[C@@H](O)[C@H]2O)c(=O)[nH]1 | inactive |
| CC(N)(Cc1ccc(O)cc1)C(=O)O (stereo not given) | inactive |
| Nc1ccc2c3c(cccc13)C(=O)NC2=O | inactive |
| OC[C@H]1O[C@H](n2cnc3c(N[C@H]4CCC[C@@H]4O)ncnc32)[C@H](O)[C@@H]1O | inactive |
| CCCC(=O)NCCc1c2n(c3ccc(OC)cc13)CCCc1ccccc1-2 | inactive |
| c1ccc(C(NCCNC(c2ccccc2)c2ccccc2)c2ccccc2)cc1 | inactive |
| Cn1c(=O)[nH]c2ncn(C)c2c1=O | inactive |
| CCN1C(=O)C=CC1=O | inactive |
| CN1C2CCC1CC(OC(c1ccccc1)c1ccccc1)C2 (stereo not given) | inactive |
| Cc1ccc([N+](=O)[O-])cc1S(=O)(=O)N(C)C | inactive |
| CCCCCCC/C=C\CCCCCCCCC(=O)O | inactive |
| CCCCCCCCCCC/C=C\C(C)(C)/C=C\CCCC(=O)O | inactive |
| CCn1c(=O)[nH]c2cc(Cl)c(Cl)cc21 | inactive |
| CCOC(=O)C12CC1/C(=N/O)c1ccccc1O2 (stereo not given) | inactive |

| SMILES | outcome |
| --- | --- |
| NCCCCN | inactive |
| C=C1C(=O)O[C@@H]2[C@H]3O[C@]3(C)CCC=C(C)CC[C@@H]12 | inactive |
| COc1cc(/C=C(\C#N)C(=O)Nc2nnc(C(F)(F)F)s2)ccc1OCc1ccc(C(F)(F)F)cc1C(F)(F)F | inactive |
| C[C@H](O)C(=O)C1=Nc2c(nc(N)[nH]c2=O)NC1 | inactive |
| Nc1ncnc2c1nc(Sc1ccc(Cl)cc1)n2[C@H]1OC2COP(=O)(O)O[C@@H]2C1O (stereo not given in full) | inactive |
| O=[N+]([O-])c1cccc2cn[nH]c12 | inactive |
| COc1ccccc1N1CCN(CCCCN2C(=O)c3ccccc3C2=O)CC1 | inactive |
| O=c1onc2n1-c1cc(Br)ccc1OC2 | inactive |
| CCCCCC(O)CCCC(=O)O (stereo not given) | inactive |
| CC(/C=C/c1cccc(Oc2ccc(F)cc2)c1)N(O)C(N)=O (stereo not given) | inactive |
| NC(=Nc1ccccc1)NC(=O)c1nc(Cl)c(N)nc1N | inactive |
| Cn1c(=O)c2[nH]c(C3CCCC3)nc2n(C)c1=O | inactive |
| CC(C)C[C@H](NC(=O)[C@H](O)[C@H](N)Cc1ccccc1)C(=O)O | inactive |
| CNCCc1cnc(CCC(c2ccccc2)c2ccccc2)[nH]1 | inactive |
| CC(N)=O | inactive |
| CCCCCCCCCC[Si](C)(C)CCC(=O)NC(Cc1ccc(C)cc1)c1ccccc1 (stereo not given) | inactive |
| CN1CCc2cc(Cl)c(O)cc2[C@@H](c2ccccc2)C1 | inactive |
| COc1cccc(OC)c1OCCNCC1CSc2ccccc2O1 (stereo not given) | inactive |
| Brc1c(Br)c(Br)c2[nH]cnc2c1Br | inactive |
| CC1CCN=C(N)S1 (stereo not given) | inactive |
